Measurements reported in PubChem BioAssay (NCI).
Compounds without any hit were thinned out: in the full panel of roughly 83,000, 20% have a hit.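 Activity criterion: percent growth below 10, measured after cells in 96-well plates were exposed to a single compound concentration for 48 hours.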 Unmarked numbers belong to inactive results. Calls of active or inactive are those of the source.

How the values were obtained:
Test in all cases: NCI-60 one-dose screen, 48 h (100 = growth as untreated, 0 = no growth, -100 = all killed)
Conditions in all cases: 10 µM unless noted
[1] = tested on: SR leukemia
[2] = tested on: RPMI-8226 leukemia
[3] = tested on: OVCAR-8 ovarian
[4] = tested on: OVCAR-5 ovarian
[5] = tested on: SK-OV-3 ovarian
[6] = tested on: IGROV1 ovarian
[7] = tested on: OVCAR-3 ovarian
[8] = tested on: HS 578T breast
[9] = tested on: NCI/ADR-RES ovarian
[10] = tested on: OVCAR-4 ovarian

SMILES | growth [1] | growth [2] | growth [3] | growth [4] | growth [5] | growth [6] | growth [7] | growth [8] | growth [9] | growth [10]
Oc1ccc(OCCOc2ccc(O)cc2)cc1 | 45.7% | 66.9% | 42.4% | 69.4% | 95.1% | 71.4% | 70.2% | 109% | 24.3% | –
OCc1cnc2ccccc2c1NC1CCCCCC1 | 91.4% | 75% | 84.7% | 100% | 97.7% | – | 89.5% | 90.5% | 57.5% | 86.3%
CCOC(=O)c1nc2c3ccccc3ccn2c1C(=O)OCC | 103% | 96.4% | 111% | 98% | 109% | – | 106% | – | 96% | 107%
O=C(/C(=C\c1ccc([N+](=O)[O-])cc1)S(=O)Cc1ccc(Cl)cc1)c1ccc(Cl)cc1 (configuration not stated) | 15% | 1.3% (active) | 73.6% | 73.6% | 105% | – | 73.7% | 85.1% | 71.7% | 81.1%
CCOc1ccc(/C=N/Nc2cc(C)nc3ccc(Br)cc23)cc1 | 2.09% (active) | 71.4% | 90.6% | 89.2% | 90.8% | – | 105% | 101% | 81.8% | 91.8%
O=C(N/N=C/c1ccc(Oc2ccccc2)cc1)c1cnn2c1NC(c1ccccc1)C2 (configuration not stated) | 31% | 75.7% | 52.1% | 78% | 48.5% | – | -32.6% (active) | 32.3% | 68.7% | 26.6%
COc1cc(NC(C)CCCNC(=O)CCC(=O)NCCCNCCCCCCCCCCNCCCNC(=O)CCC(=O)NCCCC(C)Nc2cc(OC)cc3cccnc23)c2ncccc2c1 (configuration not stated) | 92% [8 µM] | 52.9% [8 µM] | 77.7% [8 µM] | 79.3% [8 µM] | 116% [8 µM] | – | – | 64.5% [8 µM] | 101% [8 µM] | 4.17% [8 µM] (active)
CC(C)(C)c1cc(/C=N/NC(=O)c2ccccc2NC(=O)c2cccs2)c(O)c(C(C)(C)C)c1 | -27.2% (active) | 32.5% | 10.1% | 67.7% | 31.8% | – | 6.92% (active) | 71.5% | 18.8% | -34.6% (active)
Nc1c(C(=O)Nc2ccnc3ccccc23)sc2nc3c(cc12)CN(Cc1ccccc1)CC3 | 35.5% | 38.8% | 69.5% | 94.1% | 98.9% | – | 85.1% | 89.9% | 69.2% | 78.6%
O=Cc1cc2ccccc2nc1Oc1ccc(C(F)(F)F)cc1 | 23.6% | 33% | 91% | 99.2% | 81.5% | – | 96.7% | 89.7% | 92.9% | 98.6%
N#CC1=C(/N=C/c2ccccc2)Oc2c(ccc3ccccc23)C1c1ccc([N+](=O)[O-])cc1 (configuration not stated) | 81% | 92% | 95% | 101% | 86.9% | – | 86.4% | 91.6% | 95.6% | 88.2%
O=S(=O)(NCCNc1nccc(-c2c(-c3cccc(F)c3)nc3sccn23)n1)c1ccc(Cl)cc1 | 40.6% | 59.4% | 53.6% | 93.3% | 94.9% | – | – | 72.5% | 67.7% | 63.6%
CCOC(=O)Oc1c(OC)cc(C(=O)c2ccc(OC)c(OC(=O)CCl)c2OC)cc1OC | 29.4% | 18.4% | 25.5% | 77% | 19.7% | 40.4% | – | 15.2% | -5.85% (active) | 79.8%
O=C1c2cccc3c(-c4ccc5c(c4)ncn5C4CCCCC4)ccc(c23)C(=O)N1c1nc2ccccc2s1 | 81% | 75.6% | 98% | 102% | 95% | 92.3% | – | 92.9% | 91.3% | 79.1%
C=C1C(=O)O[C@H]2[C@H]1CC/C(CNC(=O)/C=C/c1cccc(OC)c1)=C\CC[C@@]1(C)O[C@@H]21 | 8.06% (active) | 2.73% (active) | 3.77% (active) | 39.8% | 86% | 20.6% | – | 73.1% | 82.6% | 19.4%
